Laboratory results taken from PubChem BioAssay AID504941 (Broad Institute, 2011).
Out of some 1,200 compounds screened, about 170 (14%) were called active. How the calls were made is not given here. Only a sample is shown. Entries with a potency or affinity are not part of this list.

test: twin-arginine translocation blockade, bacterial reporter – cherry-pick, set 2, plate reader, dose response (AID 504941); settings: E. coli Tat transport reporter; series mostly up to 38 µM

outcome, inactive:
O=C(CCSc1ccccc1)NCC1CCCO1 (stereo not drawn), CN(C(=O)c1cc2sccc2n1C)C1CCCCC1, O=C(C1CCCO1)N1CCN(c2c3c(nc4cc(-c5ccc(F)cc5)nn24)CCC3)CC1 (stereo not drawn), CCOc1ccc(Br)cc1CNCCN1CCOCC1, O=C(c1ccc2nc[nH]c2c1)N1CCN(c2ncc(C(F)(F)F)cc2Cl)CC1, CN(C)S(=O)(=O)c1cccc(NC(=O)C2CCN(S(=O)(=O)c3cccs3)CC2)c1, Cn1c(SCC(=O)NCc2cccs2)nnc1-c1ccc(S(=O)(=O)N2CCCC2)cc1, O=C(Cn1cc2c(n1)CCCCC2)N1CCc2ccccc2C1, CC(/C=N/NC(=O)c1n[nH]c2c1CCC2)=C\c1ccccc1, CCC(CO)NC(=O)c1cccc(S(=O)(=O)N2c3ccccc3CC2C)c1 (stereo not drawn), CC(C)S(=O)(=O)C1=NSC2=NC(=O)/C(=C\c3ccc(-c4cccc(C(=O)O)c4)o3)C(=N)N21, O=C(O)c1ccc(NC2=C(N3CCOCC3)C(=O)c3ccccc3C2=O)cc1, O=C(Nc1cc(N2CCOCC2)ncn1)c1ccccc1, O=C(COC(=O)Cn1cnc2ccccc2c1=O)NCC12CC3CC(CC(C3)C1)C2, CC(=O)NC1=NN(C(C)=O)C2(S1)C(=O)N(C(C)C)c1ccc(C)cc12 (stereo not drawn), Cc1cc(-c2c(C)[nH]n(-c3ccc(Cl)cc3)c2=O)n(-c2ccc(Cl)cc2)n1, COC(=O)COc1cc2ccccc2cc1C(=O)Nc1ccccc1, O=[N+]([O-])c1cccc(COc2cccc(CN3CCCCC3)c2)c1, CS(=O)(=O)N1CCN(C(=O)c2cccnc2)CC1, CC1(C)CC(=O)C=C(NCCN2CCN(C(=O)Nc3ccccc3)CC2)C1, CC(C)(C)NC(=O)C[C@H]1C[C@H](C(=O)N2CCOCC2)[C@@]2(CCC3CCCC3)c3[nH]c4cc(-c5ccco5)ccc4c3CCN2C1=O, O=C(NCc1cccc(Cl)c1)c1cnn2c1NC(c1ccco1)CC2C(F)(F)F (stereo not drawn), O=C(CSc1nc2ccccc2c(=O)[nH]1)N1CCN(c2ccccc2F)CC1, CC1Cc2cc(/C(O)=C3/C(=O)C(=O)N(Cc4ccco4)C3c3cccs3)ccc2O1 (stereo not drawn), O=C(CNc1ccc(Cl)cc1)c1ccc(Br)cc1, CC(C)c1ccc(OCC(=O)NC2=NCCS2)cc1, CCCCOC(=O)C1=C(C)NC(=O)NC1c1ccc2c(c1)OCO2 (stereo not drawn), CCN1CCCC1CNC(=O)C(=O)NC(C)C (stereo not drawn), COc1cc(CNCc2ccccn2)ccc1OCc1c(Cl)cccc1Cl, Cc1c(NC(=O)Nc2ccccc2)cccc1[N+](=O)[O-], CC1CN(S(=O)(=O)c2ccc(C(=O)Nc3ccccc3F)cc2)CC(C)O1 (stereo not drawn), Clc1ccc(C2[C@H]3CN(Cc4cccnc4)[C@H](c4ccccc4)C34CC2(c2ccccc2)C4)cn1 (stereo partly drawn), Cc1ccc(NC(=O)CCCc2nc3ccccc3s2)c(O)c1, Cc1cnc(C(=O)OCC(=O)Nc2sc3c(c2C#N)CCC3)cn1, N#Cc1cn(CC(=O)N2CCCc3ccccc32)c2ccccc12, COc1cc(S(=O)(=O)Nc2cc(C)cc(C)c2)ccc1F, COc1ccc(OC2OC3COC(c4ccco4)OC3C(O)C2NC(C)=O)cc1 (stereo not drawn), Cc1ccc(C(=O)CN2/C(=C(\O)c3ccccc3)C(=O)c3ccccc3S2(=O)=O)c(C)c1, CC(=O)c1c(C)[nH]c(C(=O)Nc2ccccc2N2CCOCC2)c1C, COc1cccc(C(=O)NCCS(=O)(=O)NCc2ccccn2)c1, Clc1ccccc1-c1nn2c(-c3ccncc3)nnc2s1, O=C(O)CN1C(=O)CC(Cc2ccc(Cl)cc2)C1=O (stereo not drawn), Cc1c(N2C(=O)c3cccc4cccc(c34)C2=O)c(=O)n(-c2ccccc2)n1C, CCOC(=O)c1ccccc1-n1nnnc1C, CCOC(=O)c1c2c3c(c(Cl)ccc3[nH]c1=O)C(=O)c1ccccc1-2, CCCCN1CC(COCc2ccccc2)Oc2cccc(N3CCCC3)c2S1(=O)=O (stereo not drawn), CC(=O)Nc1cccc(Oc2nc(C(F)(F)F)nc3ccccc23)c1, COc1ccc(NS(=O)(=O)c2cc(NC(=O)CCc3ccc(OC)c(OC)c3)ccc2N2CCOCC2)cc1, O=C(CNC1CCCCC1)Nc1cc(S(=O)(=O)N2CCOCC2)ccc1Cl, O=C(CNC1CCCCCC1)Nc1ccccc1N1CCCCC1, COC(c1ccccc1)c1nnc(CCC(=O)N(C)C(C2CC2)C2CC2)o1 (stereo not drawn), CCOC(=O)C1(Cc2cccc(F)c2)CCN(C2CCOCC2)CC1, C(=N\n1cncn1)/c1ccc(N2CCOCC2)cc1, COc1ccc(/C=N/Nc2ccccn2)cc1O, CC(NC(=O)c1ccc([N+](=O)[O-])cc1[N+](=O)[O-])c1ccc(-c2ccccc2)cc1 (stereo not drawn), CCOc1ccc(NC(=O)c2ccc(NC(=O)COC(=O)Cc3ccc(OC)cc3)cc2)cc1, Cc1ccc(-n2nnnc2SCC(=O)Nc2ccc3c(c2)OCCO3)cc1C, COC(=O)c1ccc(OC(=O)c2nn(C)cc2Cl)c(OC)c1, Cn1ncc(Cl)c1C(=O)NCc1ccc(Cl)cc1, O=C(Cc1ccccc1Cl)c1ccccc1, CCN(Cc1ccccc1)S(=O)(=O)c1c[nH]c(C(=O)OC)c1, O=C(O)Cn1cc(C(=S)N2CCOCC2)c2ccccc21, CCCCc1ccc(N=N/C(C(=O)Nc2ccc(NC(C)=O)cc2OC)=C(/C)O)cc1, CC(=O)NC(Cc1ccc(F)c(F)c1)C(=O)NC1CCN(c2c(Cc3ccccc3)c(C)nc3ncnn23)CC1 (stereo not drawn), O=C1CC(c2cc(-c3ccccc3)no2)C1, CNC(=O)CNC(=O)Nc1ccc(C)cc1, CCN(C[C@H]1N[C@@](Cc2ccccc2)(C(=O)OC)[C@H]2C(=O)N(C)C(=O)[C@@H]12)C(C)=O, Cn1cc(CN2CCC(CO)(CCCc3ccccc3)CC2)c(-c2ccccc2)n1
